“And” between values parts separate entries of the source, which are not always exact repeats. Identical values can stand only once. Results filed as inconclusive are left out. A number with no mark means an inactive call. The source made the active and inactive calls. The call rests on the fitted dose curve; in most records, active means well fitted cell-killing curve with a large enough effect; inconclusive means small, poorly fitted or top-dose-only effect; inactive means flat fitted curve, though single readings scatter.
On the % scale 0 is the no-effect control and ±100 the full control effect; potency means the concentration at half of the fitted maximal effect.

This experiment in a line: Cellular viability qHTS for adrenocortical cancer (ACC) cell line SW-13 (AID 1963989). Further: nearly all actives have a fitted effect of over 65% in size.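 On activity (max response): cells grown in serum-free medium with ITS supplement.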 As to conditions: SW-13 ACC cells viability, CellTiter-Glo, 48 h; activity (max response): stronger effect = lower value. Put shortly: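 Luminescent ATP read-out (CellTiter-Glo, 20 min at room temperature) measured metabolically competent SW-13 cells after 48 h compound treatment. Final concentrations spanned up to 46 uM; bortezomib served as positive control.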
(In general: In qHTS, concentration-response curves come from the screen itself.)
Regarding `CC1(C)CC/C(=C/c2ccc(Cl)cc2)C1(O)Cn1cncn1` (stereo not drawn), the activity (max response) was 3.72%.

Regarding `CCC(=O)O[C@H]1CC[C@H]2[C@@H]3CCC4=CC(=O)CC[C@]4(C)[C@H]3CC[C@]12C`, the activity (max response) was -15%.

Turning to `CCN(CC)Cc1nccn1-c1ccc([N+](=O)[O-])cc1C(=O)c1ccccc1Cl`, the activity (max response) was -3.26%.

For the compound `CCOC(=O)C(c1c(O)c2ccccc2oc1=O)c1c(O)c2ccccc2oc1=O`, the activity (max response) is 16.4%.

On to `O=C(CBr)Nc1ccc(Cl)cc1C(=O)c1ccccc1F`, for which the activity (max response) is -3.92%.

For the compound `CCC(=O)C(CCN(C)C)(c1ccccc1)c1ccccc1`, the activity (max response) is -1.08%.

As to `C[C@]12CC[C@H]3[C@@H](CCC4=CC(=O)CC[C@@H]43)[C@@H]1CC[C@@H]2OC(=O)CCc1ccccc1`, the activity (max response) was -0.27%.

Consider `COc1cc([C@@H]2c3cc4c(cc3[C@@H](O)C3COC(=O)C32)OCO4)cc(OC)c1O` (stereo partly drawn), for which the Potency is 0.316 µM (active).

Regarding `C/C(O)=C(\C#N)C(=O)Nc1cc(Br)ccc1Br`, the activity (max response) was -6.51%.

As to `Cc1ccccc1-n1c(Cn2cnc3c(N)ncnc32)nc2cccc(C)c2c1=O`, the activity (max response) was 9.58%.

As to `CC(C)[N+](C)(CCC(C(N)=O)(c1ccccc1)c1ccccc1)C(C)C`, the activity (max response) was 1.8%.

`O=C1CN2CCOC2(c2ccccc2Cl)c2cc(Cl)ccc2N1` (stereo not drawn): the activity (max response) is -4.14%.

With `CC(C)=CCOc1c2occc2cc2ccc(=O)oc12`, the activity (max response) is -12.5%.

Take `N#CC(C#N)=Cc1ccc(O)c(O)c1`: the activity (max response) is 13.2%.

With `CCOP(=O)(NC(C)C)Oc1ccc(SC)c(C)c1` (stereo not drawn), the activity (max response) is -12.8%.

With `O=C(Nc1ccc(Br)cc1)c1cc(Br)cc(Br)c1O`, the activity (max response) was -19.7%.

In the case of `CCOC(=O)C1(c2ccccc2)CCN(CCc2ccc(N)cc2)CC1`, the activity (max response) is -18.4%.

As to `CN(C)CCc1c[nH]c2ccc(O)cc12`, the activity (max response) is 2.14%.

Consider `CN1CCc2cc(Cl)c(O)cc2[C@H]2c3ccccc3CC[C@@H]21`, for which the activity (max response) is -19.8%.

Turning to `CN1C(=S)CN=C(c2ccccc2)c2cc(Cl)ccc21`, the activity (max response) is -3.17%.

Consider `C[C@]12CC[C@H](O)CC1=CC[C@@H]1[C@@H]2CC[C@]2(C)C(=O)CC[C@@H]12`, for which the activity (max response) is 3.86% and -7.41%.

Regarding `Clc1ccc(C(c2ccc(Cl)cc2)C(Cl)(Cl)Cl)cc1`, the activity (max response) was 4.08%.

`CCC(COC(=O)c1cc(OC)c(OC)c(OC)c1)(c1ccccc1)N(C)C` (stereo not drawn): the activity (max response) was -2.65%.

For the compound `CC(CCc1ccccc1)NC(C)C(O)c1ccc(O)cc1` (stereo not drawn), the activity (max response) was -14.3%.

Turning to `ClCCCN1CCN(c2cccc(Cl)c2)CC1`, the activity (max response) was -6.01%.

For the compound `O=[N+]([O-])c1ccc([As](=O)(O)O)cc1`, the activity (max response) was 4.1%.

Turning to `O=S(=O)(O)C(F)(F)C(F)(F)C(F)(F)C(F)(F)F`, the activity (max response) was 12.3%.

Turning to `Cc1sc2c(c1C)C(c1ccc(Cl)cc1)=NC(CC(N)=O)c1nnc(C)n1-2` (stereo not drawn), the activity (max response) is -21.6%.

Regarding `CC(CC(C#N)(c1ccccc1)c1ccccc1)N(C)C` (stereo not drawn), the activity (max response) is -32%.

For the compound `CNC(C)Cc1ccc2c(c1)OCO2` (stereo not drawn), the activity (max response) is -2%.

Consider `CN[C@@H]1C[C@H]2O[C@@](C)([C@@H]1OC)n1c3ccccc3c3c4c(c5c6ccccc6n2c5c31)C(=O)NC4`, for which the Potency is 0.1 µM (active).

Consider `Oc1ccc([C@H]2CNCc3c2ccc(O)c3O)cc1O`, for which the activity (max response) was -10.4%.

Take `S=C(SSC(=S)N1CCCCC1)N1CCCCC1`: the activity (max response) was -0.757%.

The record behind these values is PubChem BioAssay (NCATS).
